Data from PubChem BioAssay.
Values without a mark were called inactive. Entries that show only a call come without a potency. For some assays here: Potency and affinity values are given separately. The source made the active and inactive calls. Unless noted, the rule behind the calls is not given here.

Tests used:
[1] = antimalarial activity against Dd2 strain (AID 2302;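 active = growth inhibition above 50% at the single 2 µM test dose, taken to imply half-maximal potency below 2 µM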); details: P. falciparum Dd2 in RBCs, LDH growth readout, 72 h; at 2 µM; hits give high values
[2] = HepG2 cytotoxicity, primary screen, cytotoxicity control for P. falciparum antimalarial project, cell-based, ATP luminescence (AID 2303;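 active = inhibition above 50%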); details: HepG2 viability, 24-48 h, at 10 µM, hits give high values
[3] = biological target: L-lactate dehydrogenase (Plasmodium falciparum (isolate CDC / Honduras)) (UniProt Q27743); assay: PfLDH activity inhibition – cell lysate, 3D7 strain, counter-screen for P. falciparum growth inhibition project (AID 2304); details: P. falciparum 3D7 crude extract, LDH APAD/NBT absorbance; at 2 µM; hits give high values
[4] = inhibition of 3D7 malaria parasite growth – strain 3D7 (AID 2306); details: P. falciparum 3D7 erythrocytic growth, LDH absorbance, 72 h; at 2 µM; hits give high values
[5] = biological target: Calcium-dependent protein kinase 1 (Plasmodium falciparum (isolate 3D7)) (UniProt P62344); assay: PfCDPK1 kinase inhibitors, biochemical, TCAMS library (AID 1159585; cut-off not given, nearly all actives have IC50 up to about 0.98 µM;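 note: inhibitors leave more ATP so luminescence rises with inhibition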); details: recombinant PfCDPK1, Kinase-Glo ATP depletion luminescence
[6] = biological target: Plasmodium falciparum protein kinase 6 (PK6, PF3D7_1337100) (UniProt Q8IDW1); assay: PfPK6 kinase inhibitors, biochemical, TCAMS library (AID 1159586); details: recombinant PfPK6, Kinase-Glo ATP depletion luminescence
[7] = biological target: Protein kinase 7 (PK7), Plasmodium falciparum 3D7 (PF3D7_0213400) (UniProt Q7YTF7); assay: inhibition of Plasmodium PK7 catalytic activity – biochemical, TCAMS antimalarial set, Kinase-Glo luminescence (AID 1159587); details: recombinant PfPK7, Kinase-Glo ATP depletion luminescence
[8] = biological target: Calcium-dependent protein kinase 4 (Plasmodium falciparum (isolate 3D7)) (UniProt Q8IBS5); assay: PfCDPK4 kinase inhibitors, biochemical, TCAMS library (AID 1159588; cut-off not given, nearly all actives have IC50 up to about 0.91 µM); details: recombinant PfCDPK4, Kinase-Glo ATP depletion luminescence
Sequence of Calcium-dependent protein kinase 4 (Plasmodium falciparum (isolate 3D7)) (Q8IBS5 whole entry, looked up): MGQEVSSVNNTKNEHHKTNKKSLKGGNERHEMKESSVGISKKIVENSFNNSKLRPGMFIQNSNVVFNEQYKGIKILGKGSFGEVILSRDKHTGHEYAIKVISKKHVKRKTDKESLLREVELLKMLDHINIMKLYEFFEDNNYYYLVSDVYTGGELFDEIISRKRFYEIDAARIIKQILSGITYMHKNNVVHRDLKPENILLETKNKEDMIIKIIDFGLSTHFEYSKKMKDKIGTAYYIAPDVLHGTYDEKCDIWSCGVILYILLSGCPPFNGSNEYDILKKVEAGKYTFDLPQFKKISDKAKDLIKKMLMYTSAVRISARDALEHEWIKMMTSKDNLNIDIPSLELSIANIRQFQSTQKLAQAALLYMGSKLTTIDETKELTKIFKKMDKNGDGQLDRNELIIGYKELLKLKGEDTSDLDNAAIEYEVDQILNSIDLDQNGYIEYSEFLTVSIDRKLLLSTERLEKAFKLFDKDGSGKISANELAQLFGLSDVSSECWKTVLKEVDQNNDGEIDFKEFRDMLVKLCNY

Sequence of L-lactate dehydrogenase (Plasmodium falciparum (isolate CDC / Honduras)) (Q27743 whole entry, looked up): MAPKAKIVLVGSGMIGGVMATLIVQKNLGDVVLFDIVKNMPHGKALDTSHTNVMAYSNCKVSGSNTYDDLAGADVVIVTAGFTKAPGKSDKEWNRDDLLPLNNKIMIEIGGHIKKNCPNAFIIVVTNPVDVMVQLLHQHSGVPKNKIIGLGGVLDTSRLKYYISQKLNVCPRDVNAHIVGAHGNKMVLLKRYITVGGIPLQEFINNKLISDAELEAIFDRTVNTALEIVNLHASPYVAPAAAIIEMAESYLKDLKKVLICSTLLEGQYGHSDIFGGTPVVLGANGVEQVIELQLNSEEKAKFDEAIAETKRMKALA
Sequence of Plasmodium falciparum protein kinase 6 (PK6, PF3D7_1337100) (Q8IDW1 1-305): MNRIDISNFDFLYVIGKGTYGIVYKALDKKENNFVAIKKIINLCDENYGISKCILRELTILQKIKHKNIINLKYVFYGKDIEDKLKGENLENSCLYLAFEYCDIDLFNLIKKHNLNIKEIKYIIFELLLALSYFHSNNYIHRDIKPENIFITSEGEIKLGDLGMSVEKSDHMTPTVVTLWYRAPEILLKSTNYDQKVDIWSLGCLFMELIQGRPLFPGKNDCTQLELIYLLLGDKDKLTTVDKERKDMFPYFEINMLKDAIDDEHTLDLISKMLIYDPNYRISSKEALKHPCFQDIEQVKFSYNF
Sequence of Protein kinase 7 (PK7), Plasmodium falciparum 3D7 (PF3D7_0213400) (Q7YTF7 1-343): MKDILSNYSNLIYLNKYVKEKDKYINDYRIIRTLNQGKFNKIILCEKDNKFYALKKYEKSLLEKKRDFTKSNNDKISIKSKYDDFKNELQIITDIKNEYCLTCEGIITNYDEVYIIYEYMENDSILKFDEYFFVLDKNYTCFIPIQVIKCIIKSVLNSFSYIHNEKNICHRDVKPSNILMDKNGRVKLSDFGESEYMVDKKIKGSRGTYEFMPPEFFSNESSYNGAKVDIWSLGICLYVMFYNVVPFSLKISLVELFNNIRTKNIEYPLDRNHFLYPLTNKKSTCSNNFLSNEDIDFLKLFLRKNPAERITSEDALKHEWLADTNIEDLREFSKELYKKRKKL
Sequence of Calcium-dependent protein kinase 1 (Plasmodium falciparum (isolate 3D7)) (P62344 whole entry, looked up): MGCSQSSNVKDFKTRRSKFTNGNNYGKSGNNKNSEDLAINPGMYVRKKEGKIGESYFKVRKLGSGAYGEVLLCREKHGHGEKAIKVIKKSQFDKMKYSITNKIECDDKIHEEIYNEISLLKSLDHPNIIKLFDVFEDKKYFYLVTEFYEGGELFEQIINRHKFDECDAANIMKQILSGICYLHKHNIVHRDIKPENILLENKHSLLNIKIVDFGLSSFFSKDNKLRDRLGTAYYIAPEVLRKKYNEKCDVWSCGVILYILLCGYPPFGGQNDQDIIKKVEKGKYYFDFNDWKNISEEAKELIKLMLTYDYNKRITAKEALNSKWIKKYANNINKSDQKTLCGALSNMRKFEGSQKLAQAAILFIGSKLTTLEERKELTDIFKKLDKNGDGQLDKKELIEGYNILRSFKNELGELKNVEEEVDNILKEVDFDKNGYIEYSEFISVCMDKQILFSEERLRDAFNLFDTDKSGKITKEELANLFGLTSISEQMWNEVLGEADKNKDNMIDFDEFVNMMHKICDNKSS

SMILES	growth inhibition [1]	inhibition [2]	inhibition [3] [%]	growth inhibition [4]	outcome [5]	outcome [6]	outcome [7]	outcome [8]
O=C(Nc1cccc(-c2cccc(-c3nc4ccc(C(F)(F)F)cc4[nH]3)c2)c1)c1cccnc1	70% (active)	57% (active)	-6	100% (active)	inactive	inactive	inactive	inactive
O=S(=O)(NCCN1CCCC1)c1ccc(-c2cccc(CNC3Cc4ccccc4C3)c2)s1	69% (active)	57% (active)	2	98% (active)	inactive	inactive	inactive	inactive
Fc1ccc2[nH]c3c(NCCN4CCCCC4)ncnc3c2c1	44%	24%	0	99% (active)	inactive	inactive	inactive	inactive
N=C(N)c1cccc(OCCCOc2cccc(NC(=O)Nc3ccc([N+](=O)[O-])cc3)c2)c1	22%	16%	3	98% (active)	inactive	inactive	inactive	inactive
O=C(NOCCOc1ccccc1)c1ccccc1	0%	0%	-1	98% (active)	inactive	inactive	inactive	inactive
O=C(NCCCN1CCC(NC(=O)c2ccc(-c3cccnc3)cc2)CC1)c1ccc(Cl)c(Cl)c1	23%	17%	-5	94% (active)	inactive	inactive	inactive	inactive
CNC(=O)/C=C/c1cc(NC(=O)Nc2ccnc3c(Br)cccc23)ccc1OC	68% (active)	12%	1	95% (active)	inactive	inactive	inactive	inactive
CN(C)c1ccc(-c2nnc(Sc3ccc(C#N)c([N+](=O)[O-])c3)n2Cc2ccco2)cc1	79% (active)	3%	3	95% (active)	inactive	inactive	inactive	inactive
Cc1cccc2[nH]c(-c3cccc(-c4cccc(CNCCc5cccn5C)c4)c3)nc12	49%	4%	2	91% (active)	inactive	inactive	inactive	inactive
CCCOc1c(CCNCCCCNCCc2ccc3ccccc3c2OCCC)ccc2ccccc12	78% (active)	100% (active)	7	100% (active)	inactive	inactive	inactive	inactive
CCCCCN1CCC(NS(=O)(=O)c2cccc(C(=O)Nc3ccc(C(F)(F)F)cc3)c2)C1 (stereo not given)	5%	45%	-3	95% (active)	inactive	inactive	inactive	inactive
FC(F)(F)c1ccc(COc2cc(Cl)ccc2Cn2ccnc2)cc1	0%	13%	-5	95% (active)	inactive	inactive	inactive	inactive
CN(CCCCNC(=O)/C=C/c1ccccc1)C1CC2(CCN(C(=O)OC(C)(C)C)CC2)c2ccccc21 (stereo not given)	51% (active)	11%	1	87% (active)	inactive	inactive	inactive	inactive
COc1ccc2nccc(N3CCC(SCCNS(=O)(=O)c4ccc5c(c4)OCCO5)C3)c2n1 (stereo not given)	87% (active)	36%	5	94% (active)	inactive	inactive	inactive	inactive
Cc1cccc(C(=O)NCCCN2CCC(NC(=O)/C=C/c3ccc(Cl)c(Cl)c3)CC2)c1	23%	39%	1	98% (active)	inactive	inactive	inactive	inactive
CCCCN(CCCC)CCNC(=O)c1cccc(NC(=O)N2CCc3cc(SC)c(C(F)(F)F)cc32)c1	32%	15%	-1	96% (active)	inactive	inactive	inactive	inactive
O=C(Nc1ccc2c(c1)OCCO2)c1cc(-c2cccnc2)nc2ccc(Cl)cc12	27%	2%	-1	95% (active)	inactive	inactive	inactive	inactive
CN(CCN)Cc1cccc(-c2cccc(-c3nc4ccc(F)cc4[nH]3)c2)c1	19%	20%	6	95% (active)	inactive	inactive	inactive	inactive
C(=NNc1nc2ccccc2[nH]1)c1ccccc1OCc1ccccc1	90% (active)	15%	6	100% (active)	inactive	inactive	inactive	inactive
Cc1ccc(NC(=O)c2cc(S(=O)(=O)NC(C)(C)C)ccc2C)nc1	80% (active)	-1%	-2	86% (active)	inactive	inactive	inactive	inactive

SMILES	growth inhibition [1]	inhibition [2]	inhibition [3] [%]	growth inhibition [4]	outcome [5]	outcome [6]	outcome [7]	outcome [8]
CC(C)(C)c1ccc(CN2CCC(CNC(=O)c3cc(-c4cccc(F)c4)cs3)C2)cc1 (stereo not given)	55% (active)	32%	3	100% (active)	inactive	inactive	inactive	inactive
COc1ccc(F)cc1-c1ccc(C(=O)N2CCCN(c3ccc(C(F)(F)F)cn3)CC2)cc1	100% (active)	4%	-3	101% (active)	inactive	inactive	inactive	inactive
c1ccc(-c2cc3cccc(-c4nc5ccncc5[nH]4)c3o2)cc1	95% (active)	37%	-6	100% (active)	inactive	inactive	inactive	inactive
Cc1ccc(Nc2nc(NN=Cc3ccc(-c4ccc([N+](=O)[O-])cc4)o3)nc(N3CCOCC3)n2)cc1Cl	47%	12%	-1	95% (active)	inactive	inactive	inactive	inactive
CCNC(=O)Nc1cccc(-c2cccc(-c3nc4ccc(C(F)(F)F)cc4[nH]3)c2)c1	32%	50% (active)	2	91% (active)	inactive	inactive	inactive	inactive
Fc1ccc(NC(=S)NN=Cc2ccccn2)cc1	67% (active)	56% (active)	-1	95% (active)	inactive	inactive	inactive	inactive
CCc1ccccc1OCCCON1C(N)=NC(N)=NC1(C)C	97% (active)	77% (active)	-2	95% (active)	inactive	inactive	inactive	inactive
CCc1cc(Br)c(CNCCCNc2cc(=O)c3ccccc3[nH]2)s1	45%	6%	-10	90% (active)	inactive	inactive	inactive	inactive
CCN(CC)CCNc1ccnc2c3ccccc3n(C)c12	99% (active)	14%	-4	101% (active)	inactive	inactive	inactive	inactive
CN(Cc1cccc(O)c1)C1CCN(c2cc(NC(=O)c3ccc(F)cc3)ccn2)C1 (stereo not given)	6%	5%	5	91% (active)	inactive	inactive	inactive	inactive
COc1ccc(CC(=O)NC(CCN2CCC3(CC2)CN(S(C)(=O)=O)c2ccccc23)c2ccc(Cl)c(Cl)c2)cc1OC (stereo not given)	77% (active)	10%	7	92% (active)	inactive	inactive	inactive	inactive
CCCCc1ccc(-c2ccc3[nH]c(C)c(Br)c(=O)c3c2)cc1	97% (active)	-10%	-2	97% (active)	inactive	inactive	inactive	inactive
CC(C)CCN1CCC(Oc2ccc(NC(=O)c3ccccc3)cc2Cl)CC1	88% (active)	17%	5	87% (active)	inactive	inactive	inactive	inactive
COc1ccc2c(c1)OC(C)(C)CC2=NOS(=O)(=O)c1ccc(C)cc1	12%	10%	4	97% (active)	inactive	inactive	inactive	inactive
N#Cc1cccc(NC(=O)Nc2cccc(-c3cccc(-c4nc5ccc(C(F)(F)F)cc5[nH]4)c3)c2)c1	99% (active)	74% (active)	5	100% (active)	inactive	inactive	inactive	inactive
CN(CCCCCNC(=O)/C=C/c1ccc(Cl)c(Cl)c1)CCCCc1c[nH]c2ccccc12	15%	17%	2	90% (active)	inactive	inactive	inactive	inactive
COc1cc2c(cc1O)[C@@H]1[C@H](O)[C@@H](O)C=C3CCN(C2)[C@H]31	31%	18%	3	90% (active)	inactive	inactive	inactive	inactive
Nc1nccc2ccc(-c3ccncc3)cc12	95% (active)	19%	5	96% (active)	inactive	inactive	inactive	inactive
Nc1nc(N)c2c(ccc3c2ccn3Cc2ccc(Cl)cc2)n1	99% (active)	100% (active)	0	100% (active)	inactive	inactive	inactive	inactive
Cc1[nH]c(C)c(-c2csc3ccccc23)c(=O)c1Cl	75% (active)	7%	6	97% (active)	inactive	inactive	inactive	inactive
